# Test results: the supplement of paper PMC11417369
# ± gives the standard deviation of the averaged measurements. In all, about 25,000 sequences were measured (“ln(normalized median fluorescence intensity)”: median about 8.6, highest 2% from about 10 on). Shown is part of a subset that was picked to be rich in the highest values.
# System: PfAP2-EXP AP2 domain (GST-tagged)
# Assay: gcPBM binding intensity (ln(normalized median fluorescence intensity)); higher = stronger DNA binding
# Outline: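 Binding intensity is defined as the maximum Masliner-normalised natural-log median intensity across replicate spots for either probe orientation. It was measured on an Agilent 4 × 180k array of primer-extended double-stranded 36-bp intergenic genomic probes and negative controls, to which GST-tagged P. falciparum DNA-binding domains made in E. coli were applied for 1 h in 1× PBS with 1% milk, 0.2 mg/ml BSA, 0.5% salmon testes DNA and 0.03% Triton X-100. Detection was by Alexa488 anti-GST antibody and scanning at 488 nm.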
row,Sequence,gcPBM binding intensity (ln)
1,TCCTTTTTTAAAAGTTGTACATTATTGTTATTTGTT [XGTACX_site4686],8.65 ± 0.3
2,AATAACCACCAACACACACACATATATATATATATA [CACACA_site3540],10.2 ± 0.45
3,GTTATTTATAGACACACACACATGCATGCACATATA [CACACA_site6204],10.2 ± 0.39
4,ATATATATTATATATTGTACATATTATATTCATTAT [XGTACX_site1766],8.57 ± 0.3
5,ATATATTTTATTCCTATATATATATATATATATATA [GTGCAC_negctrl_site556],10.2 ± 0.49
6,TAGATACATAAACACACACACACATACATATATACA [CACACA_site9139],8.68 ± 0.6
7,AAAATGTACTTTTTCTAAAGAGTAATGATGCTTGAT [CACACA_negctrl_site1124],8.52 ± 0.45
8,TATACAGATGGACACACACACATATATATATATATA [CACACA_site5272],10.2 ± 0.3
9,CATACACCCAGACACACACACATATATATATATATA [CACACA_site634],10.1 ± 0.44
10,TTATATTATACATACACACCCATATAATATGTTTTT [CACACA_site4636],8.73 ± 0.42
11,ATCCATCTTTTAATTTGTACTTATTCTTTTTTCTTT [XGTACX_site5299],9 ± 0.67
12,GCTATAAATATAATCACACATAAATATATAATATAT [CACACA_site5144],8.23 ± 0.29
13,AAAAAATGATAATATACACACTTATGGGAGAGCGCA [CACACA_site5398],8.275 ± 0.078
14,TATAATAATAATTATACATGCATGAATATTTATATG [TGCATGCA_site811],8.86 ± 0.16
15,TATATATATATATACACACACACACCCCAAAGCGTA [CACACA_site64],10.4 ± 0.15
16,AAAAATTTTAATTAGGAACACACATATATATATATA [CACACA_site9016],10.1 ± 0.27
17,CACAAACACCCAAACACACACACACCGACATACATA [CACACA_site4410],8.41 ± 0.54
18,AAAAAATATATATGCACACACAAAAAAACAAATTAA [CACACA_site1278],8.78 ± 0.38
19,ATATATATATATAATACACACTAAAGTAACATAATA [CACACA_site5580],9.74 ± 0.11
20,AGTTTCCATATGAGGTGTACATATATAATTTATTAT [XGTACX_site2369],8.72 ± 0.4
21,TTATTAAATGAAAAATGTACATATAAATGATTATAT [XGTACX_site2788],8.51 ± 0.25
22,TTTATACTTTCAAAATGTACATATATATATATATAT [XGTACX_site6241],10.2 ± 0.24
23,TCAATAAATATACATACATGCATACATACATACATA [TGCATGCA_site197],8.72 ± 0.47
24,TATCGACATTTCATTTGTACATATATACATATATTT [XGTACX_site3346],8.64 ± 0.42

row,Sequence,gcPBM binding intensity (ln)
1,ACAACATATGTTATCACACACATATAAATATAAATA [CACACA_site7038],8.41 ± 0.54
2,AAATTAAATGTAAGCACACATAAATTATACTCATAT [CACACA_site5782],8.36 ± 0.33
3,ATATACACATTAATAACACACAATATGATAACAAAT [CACACA_site7670],8.79 ± 0.33
4,GAAACGTTTTTGAGTAGTACACACACAATAAGGATG [XGTACX_site6809],9.02 ± 0.45
5,ATAAAAAAATCAGACACACACACGTAAACACATACA [CACACA_site5529],8.76 ± 0.57
6,AATAAAAATAATATAGTGCATAATATAAGGAAAAAA,9.07 ± 0.071
7,AAGTACCATATAGGCACACATATATATATATATATA [CACACA_site3282],10.2 ± 0.34
8,ATTTTTTTATAAGAAAATTTCTAACGTTAAAAAAAA [CACACA_negctrl_site1367],8.38 ± 0.59
9,AATAAATAGATATATACACACATATATGTGTACATA [CACACA_site7476],8.37 ± 0.29
10,TTTTAATTTAAAAATTAATTTATATATATATATATA [TGCATGCA_negctrl_site447],10.3 ± 1
11,AATTTATATGTTTTGTGTACACAATTTATTAAATTA [XGTACX_site6448],9.03 ± 0.29
12,TATACATATTTCTATTGTACATAAACTAAATCTTCA [XGTACX_site28],8.27 ± 0.49
13,TACATATACAGACACACACACACACCCCCACAAAAA [CACACA_site495],9.88 ± 0.52
14,TTTTTTTTTTTTAATACACACATATATATATTTATT [CACACA_site3994],8.38 ± 0.42
15,CCTAAATAAATGGACACACACATATTTATATTTATA [CACACA_site6789],8.46 ± 0.45
16,ATATATATATATAAATGTACAGATATATTTTTTATT [XGTACX_site5445],10.21 ± 0.078
17,TAATTCGCAAAAGAAAGAAATTAAGAAAAAGAAAAA [XGTACX_negctrl_site614],8.32 ± 0.68
18,TATTCCTTCTACAATTAAATAATTATAATAAATATA [GTGCAC_negctrl_site26],8.46 ± 0.46
19,TCCATATGCAAACTGGTGCACAAGTAGCTTTTATAT,8.99 ± 0.3
20,GAAAAAAGAAATTAAACATGCATCTGCAAATTTAAA [TGCATGCA_site974],8.34 ± 0.42
21,CCCCCCCACGAACACACACACATACATACCACATAT [CACACA_site7149],10.41 ± 0.028
22,TTTTTTTTTGGGGGTGCATGCAAGACATATATTTAA [TGCATGCA_site228],10.43 ± 0.028
23,TGTATGAAATATATTACACACATATAAAATCTATAT [CACACA_site6514],8.35 ± 0.57
24,CACAAAAATAGACACACACACATATAAATAAATATA [CACACA_site6598],8.62 ± 0.47

row,Sequence,gcPBM binding intensity (ln)
1,CAAACAAATATATGTTGTACTTATTATATATACATA [XGTACX_site2998],8.38 ± 0.33
2,TATATATATTTATAATGTACACATATATGTAAATAT [XGTACX_site3695],8.51 ± 0.2
3,TTTTTAATTTTTTGTTGTACATATAATATATTATTA [XGTACX_site4903],8.6 ± 0.27
4,TCTTTATTATTCGCCACACACATATATATATATATA [CACACA_site3077],10.2 ± 0.43
5,TATAAAAAAAACGAAAAAAAAAAAAAAAATACAGGA [TGCATGCA_negctrl_site585],8.54 ± 0.61
6,TATTAATTATAAGATGCATGTGCAAAAATATGTTCC [TGCATGCA_site51],9.01 ± 0.36
7,AAATAGAGAAATACAAGTACATATCAAACCAATCTA [XGTACX_site2756],8.52 ± 0.42
8,TATATATTAAAACACACACACATATATATATATATA [CACACA_site3787],10 ± 0.38
9,AAAAATGGTGTTAACACACACATATATATATATATA [CACACA_site571],10.2 ± 0.17
10,AATAATGTATGAAATAAACACACAAGTAAGTACATA [CACACA_site8776],8.85 ± 0.39
11,ATTATGTTAATAATATGTACATATATCTACATATAT [XGTACX_site7978],8.37 ± 0.33
12,AGTTTAATTTTGTATACACACATTTGAATTATTAAT [CACACA_site7625],8.77 ± 0.5
13,AATTTTTTATTAAACACACAAACATATATATATATA [CACACA_site1937],9.94 ± 0.35
14,ATAACATTCAAAAAATGTACAAACATATGAATAAAT [XGTACX_site7013],8.62 ± 0.47
15,TACATCTTACTACTTATAATATAATATAGTATGAAT [TGCATGCA_negctrl_site8],8.21 ± 0.43
16,AACATTATAAGACACACACACACATATATATATATA [CACACA_site8259],10.1 ± 0.39
17,TCTGTAAAGTAATGGACACACAATATATCCATTTAT [CACACA_site1536],8.35 ± 0.35
18,TTTATTCTCAAACACACACACATATATATATATATA [CACACA_site2895],10.2 ± 0.51
19,AGTTGGATACGAAGATGTACAATAATAATAATTAAG [XGTACX_site3561],8.9 ± 0.35
20,CATATATAAATATATACACACATACATACATACATA [CACACA_site5988],8.73 ± 0.3
21,AAAAAAAAAAAAAAAAGTACATATATTATATATATA [XGTACX_site2983],8.9 ± 0.099
22,AATATTTATTTTATATGTACATAATTTATTTTTAAT [XGTACX_site776],8.63 ± 0.32
23,ATAAATAAATAAAAGCGTACATATATATAAAATATA [XGTACX_site8107],8.63 ± 0.27
24,TTCATTATTATTAACATACACACGTGTTATATACAC [CACACA_site4112],8.66 ± 0.41

row,Sequence,gcPBM binding intensity (ln)
1,ATATATATATATATATGTACACATATTATAAAAAAA [XGTACX_site8644],10.2 ± 0.32
2,ATAATATCATAATATTGTACATATTTTATTTTAAAT [XGTACX_site1115],8.36 ± 0.29
3,TGCATTTATATCTTCACACATATATATATATATATA [CACACA_site4516],10.2 ± 0.42
4,TTTTTAATTTACTGTCATAGGTACCTTAACTTATCA [CACACA_negctrl_site1664],8.72 ± 0.49
5,TATACAGACAGACACACACACATATATATATATATA [CACACA_site1734],10.1 ± 0.42
6,TTTTTATAAAAATGAACACACACATATATATATATA [CACACA_site9160],10.2 ± 0.4
7,TATAAAATAAAAGTAAATATATATATATATATATAT [TGCATGCA_negctrl_site208],10.1 ± 0.3
8,AAAGTAAAAGAAAGCACACACACATGGATTTATGTA [CACACA_site5997],8.53 ± 0.49
9,AAAAATAAAATAAAGAAGGAAAATAAAAAAATAAGG [CACACA_negctrl_site1811],8.79 ± 0.44
10,ATATATATATATATAACACACGCAAAAAAATTAAAT [CACACA_site8395],10.2 ± 0.26
11,TATTCTAGTCTGCTTACACACATATTTATATTTATA [CACACA_site7432],8.81 ± 0.54
12,TCCTTATAAAAATACACACAAACTTTAATTAAAACA [CACACA_site3730],8.45 ± 0.58
13,ATATATAGATAATCAAGTACATAACAAGATATAAGA [XGTACX_site2186],8.81 ± 0.47
14,TAAAAAATAAGATATACACACATATATATATATATA [CACACA_site2324],10.2 ± 0.42
15,TGCAAATTTAACAAAAAAAAAAAAAAAAAAAAAAAA [GTGCAC_negctrl_site64],7.88 ± 0.45
16,TAAATAAAATACAAATGTACATAAATAATAAATATA [XGTACX_site1813],8.76 ± 0.41
17,AATATATTTTTTCACTGTACTTTTATTATATATACA [XGTACX_site8312],8.97 ± 0.36
18,CAAACCCACCAACACACACACACAAAAATGATTAAA [CACACA_site2432],8.49 ± 0.68
19,AACATATATATAATATGTACATAATATATATAAATG [XGTACX_site1161],8.52 ± 0.3
20,CGAAATCATATGTACACACACATATATATATATATA [CACACA_site2151],10.2 ± 0.62
21,GGTATACACAAGTATACACACATATATATATATATA [CACACA_site9063],10.2 ± 0.22
